Measured values reported in PubChem BioAssay (NCATS).
Inconclusive results are not listed. A call without a number means that no potency is given here. Calls of active or inactive are those of the source. The call rests on the fitted dose curve; in most records, active means well fitted curve in the direction sought with a large enough effect; inconclusive means small, poorly fitted or top-dose-only effect, or another doubt; inactive means no such curve, though single readings can be large; an effect the other way counts as inactive or inconclusive.

Assay: qHTS of pediatric cancer cell lines to identify multiple opportunities for drug repurposing: Confirmatory screen for RD cells (AID 1347124);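 further: cells exposed to compound for 48 h before viability readout; nearly all actives have a fitted effect of over 65% in size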
Details: RD rhabdomyosarcoma cell viability; series mostly up to 45.9 µM
Method in brief: (§1)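 Cells (500-1,000/well) in growth media were settled 5 h at 37 degrees C, then given compounds for 48 h. Viability was read as CellTiter-Glo luminescence. Primary runs used MIPE at 11 points (0.78 nM-46 µM) and NPC at 8 points (0.59 nM-46 µM); follow-ups used 11 points.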
Potency means the concentration at half of the fitted maximal effect.

SMILES | Potency
CCOC(=O)[C@H](CCc1ccccc1)N[C@@H](C)C(=O)N1CCCC1C(=O)O (stereo partly drawn) | 13.1 µM (active)
CC(=O)N1CCN(c2ccc(OCc3nn(C)c(C)c3-c3cccc4c(CCCOc5cc(C)c(Cl)c(C)c5)c(C(=O)O)n(Cc5cccnc5)c34)cc2)CC1 | inactive
CO[C@H]1/C=C\O[C@@]2(C)Oc3c(C)c(O)c4c(O)c(c5c(nc6cc(C)ccn65)c4c3C2=O)NC(=O)C(C)=CC=C[C@H](C)[C@H](O)[C@@H](C)[C@@H](O)[C@@H](C)[C@H](OC(C)=O)[C@H]1C | inactive
Cc1cc(CS(=O)(=O)c2ccccc2)cc(OCc2ccc(CN3CCC[C@H]3CO)cc2)c1 | inactive

Assay: qHTS of pediatric cancer cell lines to identify multiple opportunities for drug repurposing: Confirmatory screen for Rh18 cells (AID 1347125); further: nearly all actives have a fitted effect of over 55% in size
Details: Rh18 rhabdomyosarcoma cells, viability; series mostly up to 45.9 µM
Method in brief: as §1

SMILES | Potency
C[C@@]1(C(=O)Nc2ccc(F)nc2)CCCN1c1nc(Nc2cc(C3CC3)[nH]n2)c2cccn2n1 | 7.37 µM (active)
O=C1Nc2ccc(I)cc2C1=Cc1cc(Br)c(O)c(Br)c1 | inactive
CNC(=O)[C@H](CC1=CN=C2C=CCC=C12)NC(=O)[C@@H](CC(=O)NO)CC(C)C | 1.47 µM (active)
CN(C)CC[C@H](CSc1ccccc1)Nc1ccc(S(=O)(=O)NC(=O)c2ccc(N3CCN(Cc4ccccc4-c4ccc(Cl)cc4)CC3)cc2)cc1[N+](=O)[O-] | 1.31 µM (active)
CCN(CCO)CCCOc1ccc2c(Nc3cc(CC(=O)Nc4cccc(F)c4)[nH]n3)ncnc2c1 | inactive
Nc1ccn([C@@H]2O[C@H](CO)[C@@H](O)[C@H]2O)c(=O)n1 | inactive
CC1(C)OC2CC3C4CC(F)C5=CC(=O)C=CC5(C)C4C(O)CC3(C)[C@]2(C(=O)CO)O1 (stereo partly drawn) | inactive
FC(F)(F)c1ccc(C=Cc2nc(COc3ccc(CCCCn4ccnn4)cc3)co2)cc1 | inactive

Assay: qHTS of pediatric cancer cell lines to identify multiple opportunities for drug repurposing: Confirmatory screen for Rh30 cells (AID 1347126); further: nearly all actives have a fitted effect of over 55% in size
Details: Rh30 rhabdomyosarcoma cell viability; series mostly up to 45.9 µM
Method in brief: as §1

SMILES | Potency
CC(C)CN(C[C@@H](O)[C@H](Cc1ccccc1)NC(=O)O[C@H]1CO[C@H]2OCC[C@H]21)S(=O)(=O)c1ccc(N)cc1 | inactive
COc1cc([C@@H]2c3cc4c(cc3[C@@H](O[C@@H]3O[C@@H]5CO[C@@H](C)O[C@@H]5[C@H](O)[C@@H]3O)[C@H]3COC(=O)[C@H]23)OCO4)cc(OC)c1O | 4.65 µM (active)
CC(C)(C)c1[nH]cnc1C=c1[nH]c(=O)c(=Cc2ccccc2)[nH]c1=O | 0.0202 µM (active)
O=C1Nc2ccc(I)cc2C1=Cc1cc(Br)c(O)c(Br)c1 | 1.17 µM (active)
CNC(=O)[C@H](CC1=CN=C2C=CCC=C12)NC(=O)[C@@H](CC(=O)NO)CC(C)C | 1.47 µM (active)
C[C@@H]1O[C@@H](O[C@H]2CC[C@@]3(C)[C@H](CC[C@@H]4[C@H]3C[C@@H](O)[C@]3(C)[C@@H](C5=CC(=O)OC5)CC[C@]43O)C2)C[C@H](O)[C@@H]1O[C@H]1C[C@H](O)[C@H](O[C@H]2C[C@H](O)[C@@H](O)[C@@H](C)O2)[C@H](C)O1 (stereo in doubt) | 0.339 µM (active)
Cc1cnc(-c2cc(N3CCN(C(=O)CCS(C)(=O)=O)CC3)ncc2Cl)c(C)c1 | inactive
C[C@@]1(c2cc(-c3cncnc3)c(F)cc2F)CCSC(N)=N1 | inactive
COc1ccc2c(c1)c(C1=C(c3c[nH]c4ccccc34)C(=O)NC1=O)cn2CCCN(C)C | 2.33 µM (active)
CCN(CCO)CCCOc1ccc2c(Nc3cc(CC(=O)Nc4cccc(F)c4)[nH]n3)ncnc2c1 | inactive
CC1(C)OC2CC3C4CC(F)C5=CC(=O)C=CC5(C)C4C(O)CC3(C)[C@]2(C(=O)CO)O1 (stereo partly drawn) | inactive
CCC(=O)N1CCN(c2ccc(-n3c(=O)ccc4cnc5ccc(-c6cnc7ccccc7c6)cc5c43)cc2C(F)(F)F)CC1 | inactive
CC[C@]1(O)C[C@H]2CN(CCC3=c4ccccc4=N[C]3[C@@](C(=O)OC)(c3cc4c(cc3OC)N(C)[C@H]3[C@@](O)(C(N)=O)[C@H](O)[C@]5(CC)C=CCN6CC[C@]43[C@@H]65)C2)C1 | inactive
CCOC(=O)[C@H](CCc1ccccc1)N[C@@H](C)C(=O)N1CCCC1C(=O)O (stereo partly drawn) | 7.37 µM (active)
CC1(C)CC(=O)c2c(C(F)(F)F)nn(-c3ccc(C(N)=O)c(NC4CCC(O)CC4)c3)c2C1 (stereo not drawn) | 0.369 µM (active)
CC(=O)N1CCN(c2ccc(OCc3nn(C)c(C)c3-c3cccc4c(CCCOc5cc(C)c(Cl)c(C)c5)c(C(=O)O)n(Cc5cccnc5)c34)cc2)CC1 | inactive
CC1CNc2c(cccc2S(=O)(=O)N[C@@H](CCCN=C(N)N)C(=O)N2CC[C@@H](C)C[C@@H]2C(=O)O)C1 (stereo partly drawn) | 20.8 µM (active)
CO[C@H]1/C=C\O[C@@]2(C)Oc3c(C)c(O)c4c(O)c(c5c(nc6cc(C)ccn65)c4c3C2=O)NC(=O)C(C)=CC=C[C@H](C)[C@H](O)[C@@H](C)[C@@H](O)[C@@H](C)[C@H](OC(C)=O)[C@H]1C | inactive
C[C@H](c1ccc(F)cc1CCCC(=O)O)N(c1cc(F)ccc1F)S(=O)(=O)c1ccc(Cl)cc1 | inactive
Nc1ncnc2c1ncn2[C@@H]1O[C@H](CO)[C@@H](O)[C@@H]1O | 11.7 µM (active)
Cc1cc(CS(=O)(=O)c2ccccc2)cc(OCc2ccc(CN3CCC[C@H]3CO)cc2)c1 | inactive
